Assay [1] addresses Arylsulfatase A (Homo sapiens) (UniProt P15289). Put plainly: qHTS screen for enhancers of Arylsulfatase A (ASA1): LOPAC Validation Assay (AID 720538). Further: potency means the concentration at half of the fitted maximal effect. In a few lines:
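First, ASA-I179S fibroblasts from an MLD patient adhered for 6 hrs. Next, compounds were added for 48h. Then pNCS substrate (0.5mM final) with lysis buffer reacted 14h at room temperature before NaOH stop and fluorescence measurement.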

Assay [2] can be described thus: qHTS for compounds that reverse cellular toxicity of Amyloid beta (A-beta) peptide in yeast: LOPAC Validation Assay (AID 720559). The method in brief:
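Activity is expressed relative to DMSO and an equimolar ferric chloride/clioquinol mix. Compounds were pinned into medium with A-beta-expressing yeast, grown 48 hr at 30 C, then read by absorbance at 600 nm.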

The nature of assay [3]: qHTS for Activators of Parkin Expression: LOPAC Validation Assay (NLuc Reporter) (AID 720572). In a few lines:
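Parkin promoter-driven FLuc/NLuc neuronal reporter cells; 24 h plating, 7-pt dose response, 24 h at 37 C/5% CO2; FLuc then NanoLuc reagent, 10 min each, luminescence; DMSO/positive control normalized.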
For orientation: In qHTS, concentration-response curves come from the screen itself.

Assay [4] can be described thus: qHTS for Activators of Parkin Expression: LOPAC Validation Assay (FLuc Reporter) (AID 720573). The method in brief:
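A neuronal cell line harbouring FLuc and NLuc reporters behind the Parkin promoter was exposed to compounds for 24 h. Firefly luciferase signal, measured after 10 min with detection reagent, was scaled to DMSO and positive-control wells.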

Inconclusive results are not listed. A call without a number means that no potency is given here. The source made the active and inactive calls. The call rests on the fitted dose curve; in most records, active means well fitted curve in the direction sought with a large enough effect; inconclusive means small, poorly fitted or top-dose-only effect, or another doubt; inactive means no such curve, though single readings can be large; an effect the other way counts as inactive or inconclusive.

Arylsulfatase A (Homo sapiens), sequence (P15289 whole entry, looked up): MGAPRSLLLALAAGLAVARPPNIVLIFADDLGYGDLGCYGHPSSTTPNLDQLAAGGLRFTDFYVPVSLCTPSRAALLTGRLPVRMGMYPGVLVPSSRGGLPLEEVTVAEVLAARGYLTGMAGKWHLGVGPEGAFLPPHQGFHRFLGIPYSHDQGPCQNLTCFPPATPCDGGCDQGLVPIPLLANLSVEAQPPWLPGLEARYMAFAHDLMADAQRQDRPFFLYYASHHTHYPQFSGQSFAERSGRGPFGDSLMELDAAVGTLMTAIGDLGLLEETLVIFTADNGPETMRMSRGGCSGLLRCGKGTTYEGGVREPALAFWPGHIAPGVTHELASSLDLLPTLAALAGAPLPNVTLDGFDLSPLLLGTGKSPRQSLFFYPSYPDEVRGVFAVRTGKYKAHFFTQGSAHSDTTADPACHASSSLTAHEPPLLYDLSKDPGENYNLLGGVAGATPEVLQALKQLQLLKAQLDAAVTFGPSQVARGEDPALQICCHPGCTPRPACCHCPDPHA

For `O=C(N[C@@H](Cc1ccccc1)C(=O)CCl)OCc1ccccc1`, the Potency entry in assay [1], in assay [3] and in assay [4] was “inactive” each time. For the same compound, the result in assay [2] was inactive.
Consider `Oc1cc2c(cc1O)C(c1ccccc1)CNCC2` (centres undefined), for which the Potency result in assay [1], in assay [3] and in assay [4] was “inactive” in each case. Besides, the compound was called inactive in assay [2].
Consider `CC(C)C[C@H](NC(=O)C1OC1C(=O)O)C(=O)NCCCCN=C(N)N` (some centres undefined), for which the Potency result in assay [1], in assay [3] and in assay [4] was “inactive” throughout. Besides, the compound was called inactive in assay [2].
`CC(N)(C(=O)O)c1ccc(C(=O)O)cc1` (centres undefined): the Potency result in assay [1], in assay [3] and in assay [4] was “inactive” in each case. Further, the outcome in assay [2] was inactive.
Regarding `CCCn1c(=O)c2c(ncn2C)n(CCC)c1=O`, the Potency result in assay [1], in assay [3] and in assay [4] was “inactive” throughout. Also, the compound was classed as inactive in assay [2].
For the compound `CC(=O)O[C@H]1CC2(C)[C@@H](C[C@@H](O)[C@H]3[C@@]4(C)CC[C@@H](O)[C@@H](C)[C@@H]4CC[C@@]32C)C1=C(CCC=C(C)C)C(=O)O` (some centres undefined), the Potency result in assay [1], in assay [3] and in assay [4] was “inactive” throughout. Moreover, the compound was classed as inactive in assay [2].
Consider `COc1ccc(CCN(C)CCc2ccc(OC)c(OC)c2)cc1OC`, for which the Potency entry in assay [1], in assay [3] and in assay [4] was “inactive” in each case. Also, the compound was called inactive in assay [2].
For `Nc1ccc(-c2nc3ccc(-c4nc5ccc(N)cc5[nH]4)cc3[nH]2)cc1`, in assay [1], the Potency is 6.75 µM (active). Moreover, in assay [2], the compound was called inactive. For the same compound, the Potency entry in assay [3] and in assay [4] was “inactive” each time.
In the case of `NC1CCN(O)C1=O` (centres undefined), the Potency result in assay [1], in assay [3] and in assay [4] was “inactive” in each case. The outcome in assay [2] was inactive.
For `CC[C@H](NC(=O)c1c(C)c(-c2ccccc2)nc2ccccc12)c1ccccc1`, the Potency result in assay [1], in assay [3] and in assay [4] was “inactive” each time. The compound was called inactive in assay [2].
For the compound `O=c1[nH]c2ccccc2c2ccccc12`, the Potency result in assay [1], in assay [3] and in assay [4] was “inactive” throughout. For the same compound, the result in assay [2] was inactive.
Regarding `Nc1ccc(N2C(=O)c3ccccc3C2=O)c(Cl)c1`, the Potency result in assay [1], in assay [3] and in assay [4] was “inactive” in each case. Further, the compound was classed as inactive in assay [2].
Turning to `CN(C)CCCc1cc(C(=O)Nc2ccc(-c3ccncc3)cc2)ccc1O`, the Potency entry in assay [1], in assay [3] and in assay [4] was “inactive” in each case. In addition, in assay [2], the compound was classed as inactive.
On to `CSC(N)=NCCC[C@H](N)C(=O)O`, for which the Potency entry in assay [1], in assay [3] and in assay [4] was “inactive” throughout. Further, the compound was called inactive in assay [2].
For the compound `CCC1(O)CC2CN(CCc3c([nH]c4ccccc34)[C@@](C(=O)OC)(c3cc4c(cc3OC)N(C=O)C3[C@]45CCN4CC=C[C@@](CC)([C@@H](OC(C)=O)[C@]3(O)C(=O)OC)[C@H]45)C2)C1` (some centres undefined), the Potency entry in assay [1], in assay [3] and in assay [4] was “inactive” each time. Further, in assay [2], the compound was called inactive.
Regarding `N[C@H](C(=O)O)c1cc(O)cc(O)c1`, the Potency result in assay [1], in assay [3] and in assay [4] was “inactive” in each case. In addition, the result in assay [2] was inactive.
As to `CC[n+]1c(/C=C/C=C2/N(C)c3ccccc3C2(C)C)sc2ccccc21`, the Potency entry in assay [1], in assay [3] and in assay [4] was “inactive” each time. The call in assay [2] was inactive.
For `CC(=O)NCCc1c[nH]c2ccc(O)cc12`, the Potency entry in assay [1], in assay [3] and in assay [4] was “inactive” throughout. Besides, the outcome in assay [2] was inactive.
In the case of `COc1ccccc1N1CCN(CCN(C(=O)c2ccc(F)cc2)c2ccccn2)CC1`, the Potency entry in assay [1], in assay [3] and in assay [4] was “inactive” throughout. Besides, the result in assay [2] was inactive.
On to `NC(=O)c1cc[n+](CC2=C(C(=O)O)N3C(=O)[C@@H](NC(=O)[C@@H](c4ccccc4)S(=O)(=O)[O-])[C@H]3SC2)cc1`, for which the Potency entry in assay [1], in assay [3] and in assay [4] was “inactive” in each case. Also, the outcome in assay [2] was inactive.
Take `OCC1NCC(O)C(O)C1O` (centres undefined): the Potency entry in assay [1], in assay [3] and in assay [4] was “inactive” each time. The result in assay [2] was inactive.
Take `CNCCc1cnc(CCC(c2ccccc2)c2ccccc2)[nH]1`: the Potency entry in assay [1], in assay [3] and in assay [4] was “inactive” each time. In addition, in assay [2], the outcome was inactive.
Take `Cc1nc(N=Nc2ccc(S(=O)(=O)O)cc2S(=O)(=O)O)c(COP(=O)(O)O)c(C=O)c1O`: the Potency result in assay [1], in assay [3] and in assay [4] was “inactive” each time. In assay [2], the result was inactive.
In the case of `CC1=C(C(=O)O)N2C(=O)[C@@H](NC(=O)C(N)C3=CCC=CC3)[C@H]2SC1` (some centres undefined), the Potency entry in assay [1], in assay [3] and in assay [4] was “inactive” each time. In addition, the result in assay [2] was inactive.
For `c1ccc2c(c1)CCC[C@H]2Nc1nc2ccccc2[nH]1`, the Potency entry in assay [1], in assay [3] and in assay [4] was “inactive” throughout. Besides, in assay [2], the result was inactive.
For `CCCCCC(O)CCCC(=O)O` (centres undefined), the Potency entry in assay [1], in assay [3] and in assay [4] was “inactive” each time. Besides, in assay [2], the compound was called inactive.
For the compound `O=C(O)c1cc2cc(F)ccc2[nH]1`, the Potency result in assay [1], in assay [3] and in assay [4] was “inactive” in each case. In addition, the outcome in assay [2] was inactive.
Take `CC(C)(C)c1cc(/C=C(\C#N)C(N)=S)cc(C(C)(C)C)c1O`: the Potency entry in assay [1], in assay [3] and in assay [4] was “inactive” throughout. Moreover, the compound was classed as inactive in assay [2].
With `CN1CCc2cc(Cl)c(O)cc2[C@@H](c2ccccc2)C1`, the Potency result in assay [1], in assay [3] and in assay [4] was “inactive” in each case. In assay [2], the compound was called inactive.
As for `CN(CC[C@@H](Oc1ccc(C(F)(F)F)cc1)c1ccccc1)CC(=O)O`, the Potency result in assay [1], in assay [3] and in assay [4] was “inactive” in each case. Further, the compound was called inactive in assay [2].
Consider `CC(/C=C/c1cccc(Oc2ccc(F)cc2)c1)N(O)C(N)=O` (centres undefined), for which the Potency result in assay [1], in assay [3] and in assay [4] was “inactive” throughout. The call in assay [2] was inactive.
Regarding `c1ccc2nc(C3=NCCN3)ccc2c1`, the Potency result in assay [1], in assay [3] and in assay [4] was “inactive” throughout. For the same compound, the compound was called inactive in assay [2].
For the compound `Clc1nccc2c1ccc1ccccc12`, the Potency entry in assay [1], in assay [3] and in assay [4] was “inactive” throughout. Further, the compound was classed as inactive in assay [2].
`O=c1[nH]c(=O)c2nc3ccccc3nc2[nH]1`: the compound was classed as inactive in assay [2]. The Potency result in assay [3] and in assay [4] was “inactive” in each case.
Turning to `CC(C)C[C@H](NC(=O)[C@H](O)[C@H](N)Cc1ccccc1)C(=O)O`, the outcome in assay [2] was inactive. Moreover, the Potency result in assay [3] and in assay [4] was “inactive” in each case.
As to `NCC(O)(CS(=O)(=O)O)c1ccc(Cl)cc1` (centres undefined), in assay [2], the compound was called inactive. For the same compound, the Potency result in assay [3] and in assay [4] was “inactive” each time.
Regarding `Nc1ncnc2c1nc(Sc1ccc(Cl)cc1)n2[C@H]1OC2COP(=O)(O)O[C@@H]2C1O` (some centres undefined), in assay [2], the result was inactive. Moreover, the Potency result in assay [3] and in assay [4] was “inactive” throughout.
Turning to `Oc1cc(O)c2c(c1)O[C@H](c1ccc(O)c(O)c1)[C@@H](O)C2`, the compound was called inactive in assay [2]. The Potency result in assay [3] is “inactive”.
For `CC(C)NC[C@H](O)COc1cccc2ccccc12`, in assay [2], the compound was classed as inactive. In addition, the Potency result in assay [3] and in assay [4] was “inactive” throughout.

The record behind these values is PubChem BioAssay (NCATS).
